In PubChem BioAssay (NCI) one finds growth data, which are given here for 40 molecules.

Several values for one entry are separate records, joined by “and”; a condition that tells them apart may be missing. Identical values can stand only once. The panel holds about 83,000 compounds, 20% with a hit somewhere; the sample as a whole holds those more often.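 Growth was measured after 48 h exposure to one concentration of compound in 96-well plates. Values under 10 count as active.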 Activity calls are given as the source filed them.

This assay relates to CCRF-CEM leukemia. Nature of the assay: NCI-60 one-dose screen, 48 h (100 = growth as untreated, 0 = no growth, -100 = all killed). The settings on record: 10 µM unless noted.
With `N#Cc1nc(-c2ccccc2)oc1N1CCC(C2(C(F)(F)F)N=N2)CC1`, the growth is 102% (inactive).

Turning to `CNC(=O)c1cc(N2CCc3cc(NC(=O)Nc4ccc(N5CCOCC5)c(C(F)(F)F)c4)ccc32)ccn1`, the growth is 25.1% (inactive). To `O=C(CCCCCCNC(=O)C(O)(O)C(F)(F)F)Nc1ccc(Br)cc1` belongs 23.9% (inactive); to `Cc1csc(/N=C(N)/N=C(\N)c2cccnc2)n1`, 79.2% (inactive); to `C=C1CCc2nc(SCC(=O)O)ccc2N1`, 96.9% (inactive). Take `CCCCOc1ccc(S(=O)(=O)N2CCN(c3nc(C)cc(N4CCOCC4)n3)CC2)cc1`: the growth is 60.3% (inactive). To `CCn1c2ccc(/C=N/N(C)S(=O)(=O)CCN(C)C)cc2c2cc(/C=N/N(C)S(=O)(=O)CCN(C)C)ccc21` belongs 19.4% (inactive); to `NCCNC(=O)c1cccc(COc2ccccc2NC(=O)c2cc(Br)c(Br)[nH]2)c1`, 17.9% (inactive). On to `CNC(=O)Nc1ccc(Nc2cc(-c3ccc(-n4cccn4)cc3)[nH]n2)c(C)c1`, for which the growth was 93.1% (inactive). As to `CCN(CC)c1ccc(/C=N/NC(=O)c2ccc(S(N)(=O)=O)cc2)c(O)c1`, the growth was 9.4% (active). To `COc1cc(-c2nc(-c3ccccc3)[nH]c2-c2ccnc(NCCCNS(=O)(=O)c3cccc(F)c3)n2)ccc1F` belongs 66% (inactive); to `C/C=C/CC(C)C(O)[C@H](NC(=O)[C@@H]1CCCN1C(=O)[C@](C)(CC)NC(=O)CCCCCCCCC)C(=O)N[C@@](C)(CC)C(=O)N[C@@H](CCC(N)=O)C(=O)N[C@H](CCC(N)=O)C(=O)NC(C)(C)C(=O)NC(C)(C)C(=O)N[C@@H](CCC(N)=O)C(=O)N[C@H](CC(C)C)C(=O)N[C@H](CO)CC(C)C` (stereo not given in full), 60.2% (inactive) and -40% (active); to `O=S(=O)(NCCCNc1nccc(-c2[nH]c(-c3ccccc3)nc2-c2ccc(F)c(O)c2)n1)c1ccc(C(F)(F)F)cc1`, 4.62% (active). Regarding `N#Cc1c(-c2cccs2)c(C#N)c(=O)n(Cc2nc3ccccc3[nH]2)c1N`, the growth was 101% (inactive). To `Cc1ccc2c(n1)C(=O)C(Cl)=C(Nc1ccccc1C(=O)OC(C)(C)C)C2=O` belongs -27.1% (active); to `Brc1cccc(-c2cc(-c3ccc4c(c3)OC=CO4)[nH]n2)c1`, 22% (inactive). Regarding `CN1CCN(CCCCCC(=O)Nc2nc(-c3cccc(NS(=O)(=O)c4cccc5c(N(C)C)cccc45)c3)cs2)CC1`, the growth is 59.8% (inactive). On to `O=C(CSc1nnc(-c2ccc(Cl)cc2)n1-c1ccccc1)Nc1ccc(Cl)cc1`, for which the growth is 53.9% (inactive). To `NC1[C@H]2CN(c3cnc(C(=O)Nc4cc(F)cc5cccnc45)cn3)C[C@@H]12` (stereo not given in full) belongs 30% (inactive); to `CC1CCN(CC(=O)Nn2c(COc3ccccc3)nc3ccccc3c2=O)CC1`, 89.4% (inactive); to `CCCCSC1=C(Cl)CN(c2ccccc2)C1=O`, 117% (inactive). Next, `CC1=Cc2ccccc2OC12C=Cc1ccccc1O2` (stereo not given): 105% (inactive).

For the molecule `Brc1ccc(-c2cc(-c3ccc4c(c3)OC=CO4)n[nH]2)s1`, the growth is 79.4% (inactive).

Consider `CC1=C(C)C(=O)C(Nc2cccc(C(=O)OC(C)(C)C)c2)=CC1=O`, for which the growth was 78.8% (inactive).

As for `CCCC/C(=C\c1ccc(O)c(O)c1)C(=O)NC(Cc1ccccc1)C(=O)C(=O)NCCc1ccc(OC)cc1` (stereo not given), the growth was 97% (inactive).

In the case of `CCN(CC)c1ccc(/C=N/NC(=O)c2ccc(NS(C)(=O)=O)cc2)c(O)c1`, the growth was 6.1% (active). To `O=C(/C=C/C=C/c1csc(Br)n1)NO` belongs 43.1% (inactive); to `O=C(CCCCCCNC(=O)C(O)(O)C(F)(F)F)Nc1ncc(-c2ccc(Br)cc2)s1`, 18.4% (inactive).

`Cc1cc(C)cc(NC2=C(Cl)C(=O)c3nc(C)ccc3C2=O)c1`: the growth was 7.91% (active).

For `C[C@@H]1OCC2(CCN(c3cnc(C(=O)Nc4cc(F)cc5cccnc45)cn3)CC2)[C@@H]1N`, the growth is 15.7% (inactive).

In the case of `CN1CCN(c2ccc(Nc3nc(NCCCNS(=O)(=O)c4ccccc4)c4sccc4n3)cc2)CC1`, the growth was 37.9% (inactive). As for `CCCCCCNC(=O)Oc1ccc(/C(=C(/C)c2ccc(OC)cc2)c2ccc(OCCN3CCCCCC3)cc2)cc1`, the growth is 12.4% (inactive). Next, `O=[N+]([O-])c1ccc(NC(=S)NNC(=S)Nc2ccc(Br)cc2)cc1`: 89.1% (inactive); `C#C[C@]1(O)CC[C@H]2[C@@H]3CC=C4c5sc(N6CCN(C)CC6)nc5CC[C@]4(C)[C@H]3CC[C@@]21C`: -8.52% (active).

For the molecule `CN1CCN(Cc2ccc(NC(=O)c3cncc(C#Cc4cnc5ccc(NCCO)nn45)c3)cc2C(F)(F)F)CC1`, the growth was 9.38% (active). To `C#CCOc1cccc(/C(N)=N/C(N)=N/c2nc3ccccc3s2)c1` belongs 76.5% (inactive); to `NC(N)=NS(=O)(=O)c1ccc(N=Nc2c(N)nn(-c3ccc([N+](=O)[O-])cc3[N+](=O)[O-])c2N)cc1`, 97.7% (inactive).

Turning to `N#Cc1c(-c2cccs2)cc(-c2cnccn2)nc1SCC(=O)N/N=C/c1cccs1`, the growth is 90.6% (inactive). Next, `COc1cc(C(=O)c2cc(C(C)=O)c3ccc(C)cn23)cc(OC)c1OC`: 47.1% (inactive). Regarding `Brc1ccc(-c2cc(-c3ccc4c(c3)OCCO4)n[nH]2)s1`, the growth was 18.1% (inactive).
